# Results reported in the OligoGym collection.
# Molecular target: PML
# Experiment: pooled miR-30 sensor sort-seq; sequence = guide strand
# Conditions: shRNA
# Also: reference of the scale not given here.
row,Sequence,sensor-assay potency score (higher = more potent)
1,TTCGGCATCTGAGTCTTCCGAG,0.322
2,TTGTATTGGAGACATCCTCTCC,-0.965
3,TTGTATTGGAGACATCCAGGTC,-0.853
4,TCGTGCTTGAGGAACCACTGGT,0.0745
5,TTCATTGTCAATCTTGAGGTCA,0.253
6,TTCTTGAGTTTGAAGCTGCTGG,-0.233
7,TTTCTCGCCAGGTAGGTCTGGG,0.0297
8,TATCTTTCTACATGGATGGAGT,-0.448
9,TACAGCTGCATCTTTCCCCTGG,0.227
10,TATTGGAGACATCCTCTCCATA,-1.32
11,AAGTCTGAGAGTCACCTGCTGT,-0.995

# Molecular target: PNPLA3
# Experiment: as above
# Conditions: shRNA
row,Sequence,sensor-assay potency score (higher = more potent)
1,TAGAAGGGGATGAAGCAGGAAC,-0.79
2,TAAGACATTATCCTAATGGGTA,-0.331
3,ATTACATAAGACATTATCCTAA,-0.605
4,TAGCAAGTTGCAAATCTTGCTC,-0.46
5,TCTTGCTCATGTATCCACCTTT,-0.0736
6,TAGCAGCTCATCTCCCTCCAGC,-1.05
7,TATCGCACGCCTCTGAAGGAAG,-1.42
8,TTCGTGGACTTGACTTTAGGGC,-0.495
9,TTGCTTAAGTTGAAGGATGGAT,-0.584
10,TCTGCTTTGGTCTCTGCTGGAC,-0.599
11,TTTGCAGAGACCCTGTCGGAGG,-0.649
12,TTACATAAGACATTATCCTAAT,-0.725

# Molecular target: POLG
# Experiment: as above
# Conditions: shRNA
row,Sequence,sensor-assay potency score (higher = more potent)
1,TTCCTCATCATAGTCGGGGTGC,0.36
2,TTGGCTGCTATCCACAGACTGC,-1.02
3,TTATTGAACATTTCTGACTCTG,0.362
4,TTGTAGGCAAACATGCACCTGG,0.0528
5,TTAAACTGCATTAGTAAGCGCT,-0.404
6,ATTACAGCTATTACCATCCTTG,-0.0536
7,TATTGAACATTTCTGACTCTGT,0.187
8,TATGGCACTATTGTCAGTGAGC,-0.848
9,TTTAGGTGTGACCCGCATCTGC,-1.03
10,TAATCCAGTTCTTCTACCGTTT,-0.468
11,TTGAACATTTCTGACTCTGTGC,0.0886
12,TTGTCCTGTAGTCCACACCGAT,-1.34

# Molecular target: POLH
# Experiment: as above
# Conditions: shRNA
row,Sequence,sensor-assay potency score (higher = more potent)
1,TTGCTTTAGAGGATTCTTCTAG,-0.177
2,TAACTTTCTGCCTTTCTGCAGC,-0.259
3,TATTGTGTGAAATTCCAGCTGA,0.557
4,TAACTTCTTAGCATCATCTGCC,0.509
5,ATAACTTCTTAGCATCATCTGC,-0.998
